{
  "source": "PubChem BioAssay (NCATS)",
  "note": "Inconclusive results are not listed. Active and inactive are the calls of the source. Calls follow the shape of the dose curve; as a rule, active = well fitted curve in the direction sought with a large enough effect; inconclusive = small, poorly fitted or top-dose-only effect, or another doubt; inactive = no such curve, though single readings can be large or run the other way. Potency is read from the fitted curve at half-maximal effect.",
  "data": [
    {"assay": "qHTS for Inhibitors of the vitamin D receptor (VDR): Hit Validation using a Texas Red Assay (AID 602201)", "conditions": "VDR coregulator binding, Texas Red fluorescence polarization, agonist-bound VDR ligand-binding domain; series mostly up to 57.1 µM", "excerpt": "The vitamin D receptor (VDR) is a ligand-activated transcription factor and is partially responsible for the regulation of the endocrine system. This includes the transcriptional regulation of genes involved in the production of the parathyroid hormone (PTH) and the regulation of the blood calcium level. High levels of PHT can cause hypercalcemia in the case of primary and tertiary hyperparathyroidism. The VDR-mediated gene regulation, activated by its ligand 1,25-dihydroxyvitamin D3 (1,25-(OH)2D3), is governed by the recruitment of coactivators. Our hypothesis is that small molecules, with the ability to inhibit the interaction between VDR and certain coactivators, are able to selectively modulate VDR-mediated transcription. Our long term objective is the application these VDR-coactivator inhibitors to study the role of VDR-coactivator binding for specific VDR regulated genes. Ultimately, these molecules can be developed into new treatments for hypercalcemic hyperparathyroidism. No small molecule or non-peptide inhibitors are known for the VDR-coactivator interaction.\nIn a collaboration between the University of Wisconsin, Milwaukee and the NIH Chemical Genomics Center (NCGC) a HTS-compatible enzymatic assay was developed. The assay uses fluorescence polarization as its read-out to measure the inhibition between VDR and coregulator peptide SRC2-3 exerted by small molecules. This assay was used to screen the NIH Molecular Libraries Small Molecule Repository (MLSMR). The HTS assay detects polarization at 665 nm emitted by the Alexa Fluor 647 dye. This validation assay detects polarization of the emission from Texas-Red at 615 nm.\nNIH Chemical Genomics Center [NCGC]\nNIH Molecular Libraries Probe Centers Network [MLPCN]\nAssay Submitter (PI): Alexander Arnold, University of Wilwaukee\nFour microliter of either 1.5 uM VDR-LBD, […], and 7 nM Texas Red (all final concentrations) in columns 1, 2, and 5 to 48 or 7 nM Texas Red in columns 3 and 4 are dispensed into black medium-binding solid bottom Greiner plates. Both solutions are kept at 4 deg C and protected from light and dispensed using a Kalypsys dispenser. Then 23nl of compounds and controls are added with Kalypsys pintool. The control is 26.5 mM CBT358 (final concentration of 151 uM) and the compounds' final range in concentration is 457 nM - 114 uM. Plate is centrifuged at 1000 RPM for 15 seconds to remove any residual bubbles. The plate is then incubate at ambient room temperature for 2 hours. It is then read on the Envision for a fluorescent polarization read-out (Ex 595 nm/Em 615 nm)", "values": [
      {"smiles": "Cc1oc2c(c1C(=O)c1ccccc1)C(=O)C(=O)c1ccccc1-2", "Potency": "3.98 µM (active)"},
      {"smiles": "COc1cc(/C=C2/C(=O)c3cccc([N+](=O)[O-])c3C2=O)c(Br)cc1O", "Potency": "inactive"},
      {"smiles": "O=C(NC1(O)C(=O)c2ccccc2C1=O)c1c(Cl)cccc1Cl", "Potency": "3.98 µM (active)"},
      {"smiles": "CCOC(=O)COc1ccc(Br)cc1/C=C/c1[nH]c(=O)[nH]c(=O)c1[N+](=O)[O-]", "Potency": "inactive"},
      {"smiles": "Cc1[nH]n(-c2ncc(-c3ccccc3)s2)c(=O)c1C(c1ccc(Br)cc1)C(C#N)C#N", "note": "(stereo not given)", "Potency": "inactive"},
      {"smiles": "CC1=NOC(=O)/C1=C\\c1ccc(-c2ccccc2Br)o1", "Potency": "inactive"},
      {"smiles": "O=C(NC1(O)C(=O)c2ccccc2C1=O)c1ccccc1", "Potency": "6.31 µM (active)"},
      {"smiles": "COc1cc([N+](=O)[O-])ccc1-c1ccc(/C=C2\\C(=O)ON=C2c2ccccc2)o1", "Potency": "3.16 µM (active)"},
      {"smiles": "CC(C)(C)c1ccc(-n2nc(C#N)c(Cl)cc2=O)cc1", "Potency": "15.8 µM (active)"},
      {"smiles": "O=C1C(Cl)=C(NS(=O)(=O)c2ccc([N+](=O)[O-])cc2)C(=O)c2ccccc21", "Potency": "inactive"},
      {"smiles": "O=C(NNc1cc(Br)c(O)c(Br)c1)c1ccccc1", "Potency": "25.1 µM (active)"},
      {"smiles": "O=[N+]([O-])c1c(Nc2ccccn2)cc(Cl)c2nonc12", "Potency": "inactive"},
      {"smiles": "COc1ccc2c(c1)Cc1sc(NC(=O)c3cccc(C)c3)nc1-2", "Potency": "10 µM (active)"},
      {"smiles": "O=C(O)c1ccc2c(c1)C(=O)N(c1ccc(/C=C/C(=O)c3ccccc3)cc1)C2=O", "Potency": "inactive"},
      {"smiles": "Cc1ccc(C(=O)/C=C/c2cc(Br)cc(Br)c2O)o1", "Potency": "inactive"},
      {"smiles": "Cc1[nH]n(-c2ncc(-c3ccccc3)s2)c(=O)c1C(c1ccc(Cl)cc1)C(C#N)C#N", "note": "(stereo not given)", "Potency": "inactive"},
      {"smiles": "CC1=NN(c2cccc(C(=O)O)c2)C(=O)/C1=C\\C=C/c1ccccc1", "Potency": "5.62 µM (active)"},
      {"smiles": "Cc1ccc(/C(O)=C2/C(=O)C(=O)OC2c2ccc(Cl)cc2)cc1", "note": "(stereo not given)", "Potency": "7.08 µM (active)"},
      {"smiles": "COc1ccc(S(=O)(=O)Nc2cc(SCC(=O)O)c(O)c3ccccc23)cc1", "Potency": "3.55 µM (active)"},
      {"smiles": "O=C(O)c1cc(Nc2cc(Cl)c3nonc3c2[N+](=O)[O-])ccc1O", "Potency": "inactive"},
      {"smiles": "O=C1ON=C(c2ccccc2)/C1=C/c1ccc(-c2ccccc2[N+](=O)[O-])o1", "Potency": "4.47 µM (active)"},
      {"smiles": "CC1=NOC(=O)/C1=C\\c1ccc(-c2ccc(Br)cc2)o1", "Potency": "3.16 µM (active)"},
      {"smiles": "O=S(=O)(Nc1cc2nc3ccccc3nc2n1Cc1ccccc1)c1ccc(Cl)cc1", "Potency": "inactive"},
      {"smiles": "COc1ccc(-c2cc(N)n(S(=O)(=O)c3c(F)c(F)c(F)c(F)c3F)n2)cc1OC", "Potency": "20 µM (active)"},
      {"smiles": "CC1=C(CO)C(=O)OC([C@@H](C)C2CC[C@H]3C4C[C@H]5O[C@]56[C@@H](O)C=CC(=O)[C@]6(C)C4CC[C@]23C)C1", "note": "(stereo not given in full)", "Potency": "11.2 µM (active)"}
    ]}
  ]
}
